Measurements from PubChem BioAssay AID1159580 (chemical genetic matrix, 2015).
Values joined by “and” are separate entries in the source; they are usually repeats but may differ in a detail not shown here. Equal entries are not always repeated. Out of some 5,500 compounds screened, about 2,000 (36%) were called active. Another 18% or so got no clear call; they are omitted. No stated cut-off is given here; in the data, active means normalized growth mostly below about 0.91 (no sharp cut-off); inconclusive means no clear call, values can overlap the other calls; inactive means mostly above about 0.92. The list shows a part of the results. A structure can be active in one record and inactive in another.

Test: chemical genetic growth profiling, strain panel (AID 1159580);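 further: tested at 20 µM; growth read once vehicle control cultures reached saturation at 30 °C; 1 = growth at the plate median or of vehicle wells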
Conditions: S. cerevisiae deletion strains, growth OD

Q: What does the source list for `CCN(CC)CCCC(C)Nc1c2ccc(Cl)cc2nc2ccc(OC)cc12` (stereo not drawn)?
A: normalized growth (locus YAL013W, strain DEP1, stronger effect = lower value): 0.992 (inactive); normalized growth (locus YAL021C, strain ccr4, stronger effect = lower value): 0.906 (active); normalized growth (locus YAL026C, strain drs2, stronger effect = lower value): 0.994 (inactive); normalized growth (locus YAL030W, strain snc1, stronger effect = lower value): 1.02 (inactive); normalized growth (locus YAL040C, strain CLN3, stronger effect = lower value): 0.972 (inactive); normalized growth (locus YBL061C, strain skt5, stronger effect = lower value): 1.03 (inactive); normalized growth (locus YBR009C, strain hhf1, stronger effect = lower value): 0.894 (active); normalized growth (locus YBR021W, strain FUR4, stronger effect = lower value): 0.89 (inactive); normalized growth (locus YBR023C, strain chs3, stronger effect = lower value): 0.984 (inactive); normalized growth (locus YBR171W, strain sec66, stronger effect = lower value): 1.05 (inactive); normalized growth (locus YBR229C, strain ROT2, stronger effect = lower value): 0.87 (active); normalized growth (locus YBR231C, strain swc5, stronger effect = lower value): 0.978 (inactive); normalized growth (locus YBR279W, strain paf1, stronger effect = lower value): 0.966 (inactive); normalized growth (locus YCL011C, strain gbp2, stronger effect = lower value): 0.965 (inactive); normalized growth (locus YCL016C, strain dcc1, stronger effect = lower value): 0.844 (active); normalized growth (locus YCL029C, strain bik1, stronger effect = lower value): 0.479 (active); normalized growth (locus YCL061C, strain MRC1 (second series), stronger effect = lower value): 0.917 (active); normalized growth (locus YCL061C, strain MRC1, stronger effect = lower value): 1.01 (inactive); normalized growth (locus YCL069W, strain vba3, stronger effect = lower value): 1.01 (inactive); normalized growth (locus YCR088W, strain abp1, stronger effect = lower value): 1.03 (inactive); normalized growth (locus YDL005C, strain med2, stronger effect = lower value): 1.01 (inactive); normalized growth (locus YDL035C, strain GPR1, stronger effect = lower value): 0.627 (active); normalized growth (locus YDL040C, strain nat1, stronger effect = lower value): 1.03 (inactive); normalized growth (locus YDL074C, strain BRE1, stronger effect = lower value): 0.511 (active); normalized growth (locus YDL101C, strain DUN1, stronger effect = lower value): 0.728 (active); normalized growth (locus YDL134C, strain PPH21, stronger effect = lower value): 0.771 (active); normalized growth (locus YDL185W, strain tfp1, stronger effect = lower value): 1.01 (inactive); normalized growth (locus YDL192W, strain arf1, stronger effect = lower value): 0.669 (active); normalized growth (locus YDR001C, strain nth1, stronger effect = lower value): 1.04 (inactive); normalized growth (locus YDR069C, strain doa4, stronger effect = lower value): 0.989 (inactive); normalized growth (locus YDR101C, strain arx1, stronger effect = lower value): 0.413 (active); normalized growth (locus YDR137W, strain rgp1, stronger effect = lower value): 1.04 (inactive); normalized growth (locus YDR150W, strain NUM1, stronger effect = lower value): 0.945 (inactive) and 0.826 (active); normalized growth (locus YDR159W, strain sac3, stronger effect = lower value): 1.08 (inactive); normalized growth (locus YDR162C, strain NBP2, stronger effect = lower value): 0.802 (active); normalized growth (locus YDR195W, strain ref2): 1.06 (inactive); normalized growth (locus YDR297W, strain sur2, stronger effect = lower value): 1 (inactive); normalized growth (locus YDR318W, strain mcm21, stronger effect = lower value): 0.618 (active); normalized growth (locus YDR334W, strain swr1, stronger effect = lower value): 1.02 (inactive); normalized growth (locus YDR335W, strain msn5, stronger effect = lower value): 1.02 (inactive); normalized growth (locus YDR363W, strain ESC2, stronger effect = lower value): 0.715 (active); normalized growth (locus YDR388W, stronger effect = lower value): 0.695 (active); normalized growth (locus YDR392W, strain spt3, stronger effect = lower value): 0.717 (active); normalized growth (locus YDR502C, strain sam2, stronger effect = lower value): 0.708 (active); normalized growth (locus YEL003W, strain gim4, stronger effect = lower value): 1.01 (inactive); normalized growth (locus YEL037C, strain rad23, stronger effect = lower value): 0.992 (inactive); normalized growth (locus YEL061C, strain CIN8 (second series), stronger effect = lower value): 1.03 (inactive); normalized growth (locus YEL061C, strain CIN8, stronger effect = lower value): 0.907 (active)
